# Source: PubChem
# Sampled rows, rich in hits. Any-hit rate of the full collection: about 9.4%.
# SARS PLpro yeast = inhibitors of SARS-CoV papain-like protease in yeast | S. cerevisiae expressing SARS-CoV PLpro, growth rescue | Potency, µM (titrated, usually from 32.9 µM), without a hit: at the highest dose activity, positive = growth rescue, most hits filed as activators | 0.19% of 330,000 active; calls by dose curve; note: 0% is about no effect; nearly all actives have a fitted effect of over 55% in size
# Pf growth 48h = P. falciparum growth inhibition at 48 hours (one generation). P. falciparum luciferase growth in erythrocytes, 48 h. Potency, µM (top dose mostly 28.7 µM), for the others: top-dose activity change, negative = inhibition, hits mostly inhibitors. 5.9% of 310,000 active; note: % is set by controls: 0 for no effect and ±100 for the full control effect
#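 Compounds are pin-transferred into medium, infected erythrocytes (2% hematocrit, 0.1% parasitemia final) are added, and plates sit one parasite generation at 37 C in 5% CO2. Detection reagent is then added and luminescence measured.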
# Pf growth 96h = P. falciparum growth inhibition at 96 hours; P. falciparum luciferase reporter growth, 96 h; AID 504834; 6.9% of 320,000 active; Potency, µM (series often up to 28.7 µM), for inactives: top-dose activity change, negative = inhibition, usual class: inhibitors; note: % is set by controls: 0 for no effect and ±100 for the full control effect
#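 Plates of compound plus infected erythrocytes (2% hematocrit, 0.05% parasitemia final) incubate 96 hours, 37 C, 5% CO2. Detection reagent added; reduced luminescence from the parasites' luciferase reporter flags inhibition.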
# AMA1 RON2 block = disrupts binding of P. falciparum AMA1 to RON2. AlphaScreen AMA1-biotinylated RON2 peptide binding. Potency, µM (series often up to 58.2 µM), inactives show top-dose activity change, negative = inhibition, actives largely listed as inhibitors. 0.2% of 360,000 active;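 note: 0% = vehicle wells and -100% = peptide control; nearly all actives have a fitted effect of over 45% in size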
#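 AMA1 (3D7) with his tag at 25 nM final met compounds first, then biotinylated RON2 peptide at 25 nM; detection used donor plus acceptor beads, 10 µg/mL apiece, read by AlphaScreen after 30 min at room temperature.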
# Active calls of the source: *; ? = inconclusive; . = no result given; [ ] = dose if it differs, or a comment. Unless noted, calls come from the whole dose curve; as a rule, active = well fitted curve in the direction sought with a large enough effect; inconclusive = small, poorly fitted or top-dose-only effect, or another doubt; inactive = no such curve, though single readings can be large; an effect the other way counts as inactive or inconclusive. Potency is the fitted concentration of half-maximal effect.
SMILES,SARS PLpro yeast,Pf growth 48h,Pf growth 96h,AMA1 RON2 block
CC(=O)Nc1cccc(NC(=O)c2ccc3[nH]c(C)c(C)c3c2)c1,0%,61%,63%,9%
Cc1ccc(NC(=O)C(=O)c2c(-c3ccccc3)cc3ccccn23)cc1S(=O)(=O)N1CCOCC1,0%,9.3µM*,.,-12%
Cn1nc(C(=O)Nc2ccc(S(=O)(=O)NCc3ccco3)cc2)c2ccccc2c1=O,1%,?,12µM*,-1%
CC(Nc1nc(Nc2ccc(F)cc2)nc(SCC(N)=O)n1)c1ccccc1 (stereo not given),0%,?,?,1%
COc1ccccc1COc1ccc2c(C)c(CC(=O)O)c(=O)oc2c1C,1%,1%,6.6µM*,-10%
COc1ccc(OCC(=O)NCCc2c[nH]c3ccccc23)cc1,0%,-6%,0%,-11%
CC1=C(C(=O)OCc2ccccc2)C(c2ccc([N+](=O)[O-])cc2)NC(=O)N1 (stereo not given),-7%,-7%,1%,-6%
COc1ccccc1/C=N/NC(=O)CO,-5%,-13%,?,-4%
Cc1nc(-c2ccccc2)sc1C1(C)CC(c2ccc([N+](=O)[O-])cc2)=NO1 (stereo not given),-2%,43%,50%,-23%
CCCCC(CC)COC(=O)C(C#N)=C(c1ccccc1)c1ccccc1 (stereo not given),-1%,2.6µM*,2.6µM*,12%
CCOc1ccc(-c2cc(C(=O)NN3CCN(C)CC3)c3cc(Cl)ccc3n2)cc1,-2%,2.3µM*,4.1µM*,.
O=C(CN1CCN(S(=O)(=O)c2ccccc2)CC1)Nc1ccc(Cl)cn1,0%,-18%,9%,-9%
COc1cc2c(cc1OC)C1=NC(=O)CN1C(SCc1ccccc1C)=N2,1%,?,12µM*,12%
Cc1sc(NC(=O)c2ccco2)c(C(c2cccnc2)N2CCC(C)CC2)c1C (stereo not given),-27%,1.9µM*,.,8%
Oc1ccc(-c2n[nH]c(=S)n2-c2ccc3c(c2)OCCO3)c(O)c1,-10%,0.41µM*,0.066µM*,54%
CC(C)c1ccc(Nc2nc(NCc3ccco3)nc(N3CCOCC3)n2)cc1,-23%,13µM*,33%,-5%
CCc1cccc(NC(=O)C2CCCN2S(=O)(=O)c2cccc3cccnc23)c1 (stereo not given),0%,0%,?,10%
CCN1CCN(C(=O)c2cnn3c(C(F)F)cc(-c4ccc(C)cc4)nc23)CC1,2%,?,7.4µM*,-6%
COc1ccccc1C(=O)/C=C/c1ccc(N2CCCCC2)c([N+](=O)[O-])c1,20%,?,7.4µM*,?
COc1ccc(CCNC(=O)CN(C)S(=O)(=O)c2cccc3nsnc23)cc1OC,3%,-5%,10%,28%
CCCOc1cccc(NC(=O)c2c(-c3ccccc3)noc2C)c1,0%,14%,-3%,-1%
O=C1C(=O)N(Cc2cccnc2)C(c2cccc(O)c2)/C1=C(\O)c1ccc2c(c1)OCCO2 (stereo not given),6%,32%,30%,9%
Cc1sc2nc(SCC(=O)NCc3ccco3)n(Cc3ccccc3)c(=O)c2c1C,6%,10µM*,.,-3%
Cc1ccc(OCCCC(=O)Nc2ccc(Cl)c(S(=O)(=O)N3CCOCC3)c2)cc1,5%,?,10µM*,-6%
CC1C(=O)N2CCCc3cc(NS(C)(=O)=O)cc1c32 (stereo not given),-5%,12%,17%,0%
SMILES,SARS PLpro yeast,Pf growth 48h,Pf growth 96h,AMA1 RON2 block
Cc1ccc(S(=O)(=O)N(C)Cc2ccc(-c3nnc4n3CCC4)cc2)cc1,0%,10µM*,11%,3%
COc1ccc(CCNC(=O)c2c[nH]c3ccccc3c2=O)cc1OC,2%,?,-25%,15%
Cc1ccc(C2SCC(=O)N2Cc2ccccc2)cc1 (stereo not given),0%,-3%,13µM*,0%
Cc1ccc(NC(=O)CN(C(=O)N2CCN(C)CC2)S(=O)(=O)c2ccc(C)cc2)cc1,10%,2%,18%,8%
CCOC(=O)Cc1csc(NC(=O)CSc2nnc(C)n2C)n1,-1%,11%,10µM*,-6%
Cc1ccc(-c2n[nH]c(=S)c3ccccc23)cc1S(=O)(=O)NCC1CCCO1 (stereo not given),1%,-5%,4%,36%
Oc1ccccc1N1CCN(CC(O)COC2CCCc3ccccc32)CC1 (stereo not given),2%,9.3µM*,?,12%
CC1(C)Cc2nc(NCCCO)c(C#N)cc2CO1,0%,6%,4%,-13%
C=CC[N+](C)(C)c1ccc(CCC(=O)CCc2ccc([N+](C)(C)CC=C)cc2)cc1,.,0.15µM*,0.15µM*,-7%
Cn1c(=O)c2c(nc(SCC(=O)NCc3ccc4c(c3)OCO4)n2Cc2ccc(F)cc2)n(C)c1=O,-2%,13µM*,10µM*,15%
COc1cc(/C=N/OCC(=O)Nc2cc(C)cc(C)c2)ccc1OCc1ccc(Cl)cc1,-5%,172%,-36%,-9%
COc1ccccc1Nc1nc(C)c(C(=O)Nc2ccccc2)s1,-2%,?,?,-21%
O=C(Oc1ccccc1C(=O)N1CCOCC1)c1ccccc1,2%,15%,.,6%
COCCCn1c(SCC(=O)N2CCCC(C)C2)nnc1-c1ccco1 (stereo not given),4%,-5%,0.59µM*,-8%
Cc1ccc(N2CCN(c3ccc(C)cc3)C2c2cccnc2)cc1,-7%,.,1.3µM*,-28%
COc1cc(/C=C/C(=O)NCCc2ccc(S(N)(=O)=O)cc2)ccc1OCC#N,-1%,?,12µM*,0%
C=CCn1ccc(=NC=C(C#N)C#N)c2ccccc21,1%,?,?,-13%
NS(=O)(=O)c1cccc(NC(=O)c2cccc(S(=O)(=O)N3CCCCCC3)c2)c1,5%,.,.,3%
CCOc1cc(/C=C2\CN(CC)C/C(=C\c3ccc(O)c(OCC)c3)C2=O)ccc1O,-3%,2.1µM*,2.1µM*,?
Cc1ccc2cc(CNC(C)C)c(=O)[nH]c2c1,-1%,.,5.2µM*,-5%
COc1ccc(NC(=O)CSc2ccc(-c3sc(C)nc3C)nn2)cc1,0%,-15%,13µM*,2%
O=c1c2ccc(Cl)cc2nc(-c2cccc(C(F)(F)F)c2)n1O,-51%,?,10µM*,54%
Cc1cccc(C(=O)OCC(=O)c2ccc3c(c2)NC(=O)CO3)c1,2%,.,.,4%
CCn1c(SCC(=O)OC)nc2sc3c(c2c1=O)CCC3,-15%,12%,45%,-14%
COc1ccc(C(=O)NCCc2ccccc2)cc1OC,-2%,74%,0%,-6%
Cc1ccc2nc(N(CCCN(C)C)C(=O)c3cc4ccccc4oc3=O)sc2c1,4%,?,10µM*,8%
